Test system: Pseudomonas aeruginosa PA14 dppA1-A5 penta mutant + pBBR5.DppA1 (PA14_58350)
Experiment: respiration area under curve with compound as sole nitrogen source, 24 h (OmniLog AUC (arbitrary units)); higher = more respiration / better utilisation as nitrogen source, active = 2000 or more
Protocol: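 Biolog Phenotype MicroArray plates PM6-PM8: each di/tripeptide is the sole nitrogen source. Tetrazolium reduction was read in the OmniLog for 24 h at 37°C and summarised as area under the respiration curve (arbitrary units). Values below 2000 count as no respiration. Strain is the SBP penta mutant complemented with DppA1 on a plasmid under its native promoter. Lys/His/Cys peptides are excluded.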

Respiration area under curve, active:
NC(N)=NCCC[C@H](NC(=O)[C@@H](N)CCCN=C(N)N)C(=O)O (plate: PM6) 8780
CC(C)C(NC(=O)C1CCCN1)C(=O)O (stereo not given) (plate: PM8) 5180
CC(C)[C@H](N)C(=O)N[C@@H](CCC(=O)O)C(=O)O (plate: PM8) 2880
CC(C)C[C@H](N)C(=O)N1CCC[C@H]1C(=O)O (plate: PM8) 5120
NCC(=O)N[C@@H](Cc1ccccc1)C(=O)N[C@@H](Cc1ccccc1)C(=O)O (plate: PM8) 5190
CSCC[C@H](N)C(=O)N[C@@H](Cc1c[nH]c2ccccc12)C(=O)O (plate: PM7) 2980
CC(C)[C@H](N)C(=O)N[C@@H](Cc1ccccc1)C(=O)O (plate: PM8) 5560
CC(C)C[C@H](N)C(=O)N[C@@H](CC(N)=O)C(=O)O (plate: PM8) 11100
N[C@@H](Cc1ccccc1)C(=O)NCC(=O)NCC(=O)O (plate: PM8) 7350
NC(=O)CC[C@H](NC(=O)[C@@H](N)CCC(N)=O)C(=O)O (plate: PM6) 6630
C[C@H](N)C(=O)N[C@@H](CCCN=C(N)N)C(=O)O (plate: PM6) 9300
O=C(O)CC(NC(=O)C1CCCN1)C(=O)O (stereo not given) (plate: PM7) 2970
N[C@@H](CO)C(=O)N[C@@H](Cc1ccc(O)cc1)C(=O)O (plate: PM7) 5300
NC(=O)CC[C@H](N)C(=O)NCC(=O)O (plate: PM6) 5240
N[C@@H](CO)C(=O)N1CCC[C@H]1C(=O)O (plate: PM7) 12700
O=C(O)[C@H](Cc1ccccc1)NC(=O)[C@@H]1CCCN1 (plate: PM7) 6240
CSCC[C@H](N)C(=O)N1CCC[C@H]1C(=O)O (plate: PM7) 8590
CC(C)C[C@H](NC(=O)[C@@H](N)C(C)C)C(=O)O (plate: PM7) 7530
CC(C)[C@H](N)C(=O)N[C@@H](Cc1ccc(O)cc1)C(=O)N[C@H](C(=O)O)C(C)C (plate: PM8) 7350
NC(=O)CC[C@H](NC(=O)[C@@H](N)CCCN=C(N)N)C(=O)O (plate: PM6) 8870
CC[C@H](C)[C@H](NC(=O)[C@@H](N)CC(C)C)C(=O)O (plate: PM6) 3910
CC(C)C[C@H](NC(=O)[C@@H](N)CO)C(=O)O (plate: PM7) 6240
CC(C)C[C@H](N)C(=O)N[C@@H](CCCN=C(N)N)C(=O)O (plate: PM6) 8260
C[C@H](NC(=O)CCN)C(=O)O (plate: PM8) 4280
NC(N)=NCCC[C@H](N)C(=O)N[C@@H](CO)C(=O)O (plate: PM6) 7830
CC(C)C[C@H](NC(=O)[C@@H]1CCCN1)C(=O)O (plate: PM7) 5560
N[C@@H](Cc1ccc(O)cc1)C(=O)NCC(=O)O (plate: PM7) 8600
CC(C)C[C@H](NC(=O)[C@@H](N)Cc1ccc(O)cc1)C(=O)O (plate: PM7) 6720
CC[C@H](C)[C@H](NC(=O)[C@H](C)N)C(=O)O (plate: PM8) 7110
CC(C)[C@H](N)C(=O)NCC(=O)O (plate: PM7) 6900

Respiration area under curve, inactive:
CC(C)C[C@H](N)C(=O)N[C@H](CC(C)C)C(=O)O (plate: PM8) 284
N[C@@H](CCC(=O)O)C(=O)N[C@@H](Cc1ccc(O)cc1)C(=O)O (plate: PM6) 1030
CSCC[C@H](N)C(=O)N[C@@H](CCC(=O)O)C(=O)O (plate: PM7) 1490
C[C@@H](N)C(=O)NCC(=O)NCC(=O)O (plate: PM8) 46.7
N[C@@H](CC(=O)O)C(=O)N[C@@H](Cc1c[nH]c2ccccc12)C(=O)O (plate: PM6) 1340
CC(C)[C@H](NC(=O)[C@@H](N)CC(=O)O)C(=O)O (plate: PM6) 1900
CSCCC(N)C(=O)NC(CCSC)C(=O)O (stereo not given) (plate: PM7) 0
CC(C)C[C@@H](N)C(=O)N[C@@H](Cc1ccc(O)cc1)C(=O)O (plate: PM8) 21.2
CC(C)C[C@H](NC(=O)[C@@H](N)CC(C)C)C(=O)O (plate: PM6) 1870
N[C@@H](Cc1ccccc1)C(=O)N[C@@H](Cc1c[nH]c2ccccc12)C(=O)O (plate: PM7) 389

From the supplement of paper PMC4206461
